High-throughput results from PubChem BioAssay.
A3A deaminase – inhibitors of human APOBEC3A DNA deaminase. P31941. recombinant A3A, FAM/TAMRA ssDNA deamination fluorescence. inhibition, % at 20 µM. hit rate 0.41% among 330,000. AID 493011;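 active = at least 40% inhibition at 20 µM here, with at most 30% in a related deaminase screen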;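 also: plate controls were A3A with DMSO for no effect and wells lacking A3A enzyme for full effect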
Target sequence (P31941 whole entry, looked up): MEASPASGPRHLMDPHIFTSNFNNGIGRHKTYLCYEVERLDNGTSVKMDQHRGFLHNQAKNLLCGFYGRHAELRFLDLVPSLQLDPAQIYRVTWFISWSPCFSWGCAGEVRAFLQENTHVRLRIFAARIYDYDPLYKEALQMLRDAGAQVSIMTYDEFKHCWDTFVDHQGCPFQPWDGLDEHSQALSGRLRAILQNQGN
HDAC3 inhib – blocks human histone deacetylase 3; recombinant HDAC3, fluorogenic peptide/trypsin coupled, fluorescence; hit rate 0.15% among 320,000; AID 2718; inhibition, % at 8.3 µM; in the data active = inhibition above about 26%, passing the limit was not always enough; inconclusive = no clear call, values can overlap the other calls
APOBEC3G inh – inhibitors of human APOBEC3G DNA deaminase; hit rate 0.28% among 330,000; inhibition, % at 20 µM; recombinant A3G, ssDNA deamination FAM/TAMRA fluorescence; Q9HC16;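 active = inhibition of at least 40% at 20 µM, with no more than 30% in the related APOBEC3A deaminase screen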;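 also: plate controls were DMSO wells with A3G for no effect and wells lacking A3G enzyme for full effect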
Target sequence (Q9HC16 whole entry, looked up): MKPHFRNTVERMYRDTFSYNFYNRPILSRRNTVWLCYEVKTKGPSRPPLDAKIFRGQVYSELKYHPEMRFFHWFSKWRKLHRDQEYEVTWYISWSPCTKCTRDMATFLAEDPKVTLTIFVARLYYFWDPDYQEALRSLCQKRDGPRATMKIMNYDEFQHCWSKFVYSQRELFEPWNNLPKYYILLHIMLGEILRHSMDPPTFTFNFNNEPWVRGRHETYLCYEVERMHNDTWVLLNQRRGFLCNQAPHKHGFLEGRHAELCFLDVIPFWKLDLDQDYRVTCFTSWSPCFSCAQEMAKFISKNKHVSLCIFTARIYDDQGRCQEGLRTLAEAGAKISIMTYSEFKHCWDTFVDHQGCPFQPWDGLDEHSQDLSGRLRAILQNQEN
LANA-H2B inh – blocks KSHV LANA binding to histone H2A/H2B. Q9QR71. cell-free LANA-H2A/H2B peptide, fluorescence polarization. inhibition, % (no concentration beside the values). hit rate 0.6% among 320,000. AID 2629; in the data active = inhibition mostly above about 10%, no sharp cut-off; inactive = mostly below about 6.7%
The depositor's hits bear a star; ? = inconclusive; . = no result given; + = active, no number. Shown are actives, neighbours in structure and some others; about 1.4% of the full set was active somewhere.

SMILES	A3A deaminase	HDAC3 inhib	APOBEC3G inh	LANA-H2B inh
CCCC(=O)Nc1ccc(NC(=O)c2ccco2)cn1	-2	-3	-2	6
Cc1cccc(N2C(=O)c3cccc4c(N(C)CCO)ccc(c34)C2=O)c1	-19	-3	-27	20*
COc1cc(OC)cc(C(=O)NCC(=O)NCc2ccccn2)c1	-5	2	-6	6
CCOC(=O)N1CCN(c2cc(NCCC(=O)O)c3c4c(onc24)-c2ccccc2C3=O)CC1	25	11	32	37*
Cc1ccc(C2(c3ccccc3)NC(=O)N(CC(=O)NC3(C#N)CCCC3)C2=O)cc1C (stereo not given)	-6	16	-5	+
COc1ccc(-c2csc3ncn(CC(=O)N4CCOCC4)c(=O)c23)cc1	2	2	0	16*
O=c1[nH]c(=O)n([C@H]2C[C@H](O)[C@@H](CO)O2)cc1F	.	0	.	5
CCCOc1ccc(Oc2ccc(S(=O)(=O)N3CCN(C)CC3)cn2)cc1	2	-2	-6	-1
O=C(CCCSc1ccccc1)Nc1ccc(Cl)c(S(=O)(=O)N2CCOCC2)c1	3	8	-2	-2
CSCC(O)Cn1[nH]c(=O)c2cc(Cl)c(Cl)cc2c1=O (stereo not given)	-3	2	-10	16*
CSCCC(NS(=O)(=O)c1cc(C(=O)O)ccc1Cl)C(=O)O (stereo not given)	0	-4	-6	-2
COC(=O)C1=C(C)NC(=S)NC1c1ccc(-c2cccc(Cl)c2)o1 (stereo not given)	-1	29*	2	6
O=C(Nc1cccc2cccnc12)c1ccc(Cl)cc1	-3	2	-1	0
COc1ccc(NC(=O)N(C)C[C@@H]2Oc3ccc(NC(=O)NC(C)C)cc3CC(=O)N([C@H](C)CO)C[C@@H]2C)cc1	0	-1	-6	-2
CCC(C)N(C(=O)COc1ccccc1C#N)C1CCS(=O)(=O)C1 (stereo not given)	-1	2	-9	4
CC(=O)c1ccc(S(=O)(=O)N(C)CCCC(=O)N(C)Cc2c(F)cccc2Cl)cc1	2	2	-10	58*
COc1ccc2c(c1)C(C)=CC(C)(C)N2S(=O)(=O)c1ccc(C)cc1	-2	10	-6	-2
Cc1ccccc1Cn1c(=N)n(CC(O)c2ccco2)c2ccccc21 (stereo not given)	-2	4	-4	-2
Cc1ccc2[nH]c(C(=O)N3CCN(C=O)CC3)cc2c1	1	7	3	13
COCCNC(=O)NC(=O)CN1CCCc2ccccc21	-1	3	-8	16*
COc1cc(NC(=O)COc2ccc(-n3cnnn3)cc2)cc(OC)c1OC	-5	?	-8	-1
NC(=O)CSc1nc(-c2ccccc2)c(-c2ccccc2)o1	-3	2	2	0
COc1cc(/C=C/C(=O)OCC(=O)NC(=O)NC(C)C)ccc1O	-1	-4	-4	6
O=C(O)c1ccccc1C(=O)Nc1nccs1	-2	-4	-12	-3
S=c1[nH]nc(CSc2nc3ccccc3s2)n1Cc1ccccc1	-3	4	8	-5
SMILES	A3A deaminase	HDAC3 inhib	APOBEC3G inh	LANA-H2B inh
CNCCCN1c2ccccc2CCc2ccccc21	-3	-3	-6	9.8*
C[C@@H]1CN([C@H](C)CO)C(=O)c2cccc(NS(=O)(=O)c3ccccc3)c2O[C@H]1CN(C)C	-4	-7	-4	10
Cc1nn(S(=O)(=O)c2ccc(Cl)cc2)c(C)c1Sc1ccc([N+](=O)[O-])cc1	.	-11	.	12*
COc1ccc(C=NCC2OCCc3ccccc32)cc1OC (stereo not given)	1	4	-2	0
CC(=O)Nc1ccc(S(=O)(=O)N(C)CC(=O)OC2CCCCC2=O)cc1 (stereo not given)	-1	-4	-2	59*
CS(=O)(=O)N1CCN(C(=O)c2cc(-c3ccccc3)nc3ccccc23)CC1	-3	-4	-5	9.7*
O=C(Cn1cnc2c(OCc3ccccc3)ncnc21)NCC1CCCO1 (stereo not given)	-3	4	-7	3
Cc1ccccc1C(=O)N1CCC(C(=O)Nc2nc3ccc(F)cc3s2)CC1	0	.	-6	-2
C[C@]12c3[nH]c4ccccc4c3CCN1C(=O)C(CC(=O)NCc1cccc(C(F)(F)F)c1)C[C@@H]2C(=O)N1CCOCC1 (stereo not given in full)	-3	5	-5	+
CCN1C(=O)c2cccc3c(Cl)ccc(c23)C1=O	3	4	-10	-2
O=Cc1cn(-c2ccccc2)nc1-c1cc2cc(O)ccc2oc1=O	-4	-2	-5	-3
COC(=O)[C@@]1(Cc2ccc(F)cc2)[C@H]2c3cc(C(=O)N4CCCC4)n(CCc4ccccn4)c3C[C@H]2CN1C(=O)c1ccccc1	-4	-1	-11	18*
CCOC(=O)c1ccc(N2CSC3=C(C#N)C(c4ccc(OC)cc4OC)CC(=O)N3C2)cc1 (stereo not given)	0	?	4	2
COCCN(C(=O)COC(=O)c1cccs1)c1c(N)n(Cc2ccccc2)c(=O)[nH]c1=O	2	3	-4	0
O=C(c1cnn(C(=O)c2ccc(O)cc2)c1)c1ccccc1O	6	76*	-2	-2
COC(=O)Cc1cc(=O)oc2cc(OC)ccc12	2	-40	-3	67*
Cc1ccc(NC(=O)C2COc3ccccc3O2)cc1S(=O)(=O)N1CCCCC1 (stereo not given)	-5	?	-9	-1
COc1ccc2c(c1)cc(C(=O)N[C@@H](Cc1ccccc1)C(=O)O)n2C	-5	-25	-6	4
O=S(=O)(Nc1ccc2c(c1)OCO2)c1ccc(F)c(F)c1	-4	5	-6	27*
S=C(c1ccc(OCc2ccccc2)cc1)N1CCCC1	0	-2	-9	-22
O=S(=O)(NC1CCCCC1Sc1ncccn1)c1ccccc1 (stereo not given)	1	0	-2	13*
COc1ccc(C(=O)Oc2ccc(=O)n(-c3ccccc3)n2)cc1	3	76*	1	2
CC1CCCCN1C(=O)COc1ccc(S(=O)(=O)N2CCCC2)cc1[N+](=O)[O-] (stereo not given)	2	6	1	-2
COc1ccc(OC)c(S(=O)(=O)ON2C(=O)c3ccccc3C2=O)c1	5	37*	1	6
Cn1nc(C(=O)Nc2cc(Cl)ccc2N2CCCC2)c2ccccc2c1=O	13	1	13	48*
O=C(CCn1ccc2cc(S(=O)(=O)N3CCCC3)ccc21)NCCc1ccccc1	-4	-2	-5	0
COC(=O)c1cc(NC(=O)c2ccccc2F)cc(C(=O)OC)c1	6	1	20	22*
